Screening results (PubChem)
IL1B secr inh = inhibitors of inflammasome signaling (IL-1 beta secretion) | THP-1 LPS/ATP IL-1B secretion, AlphaLISA, 16 h; active compounds read low | activity change, % at 57.5 µM | 4.7% of 360,000 active | AID 743279; in the data active means activity change below about -50%; inconclusive means mostly about -30% to -49%; further: on the % scale 0 is the no-effect control and ±100 the full control effect
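Secreted IL-1B measured by AlphaLISA bead assay after 16 h compound exposure of THP-1 cells; compounds (final up to 57.5 uM) added 1 h before LPS (250 ng/mL) and ATP (1.25 mM) stimulation; lower signal means less secretion.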
DT40 TDP1 no CPT = qHTS for Inhibitors of human tyrosyl-DNA phosphodiesterase 1 (TDP1): qHTS in cells in absence of CPT | DT40 Tdp1-/- hTDP1 cells, no CPT, ATP luminescence, 48 h | Potency, µM (titrated, usually from 46.2 µM), for the others: at the highest dose activity change, negative = growth inhibition, usual class: inhibitors | 15% of 420,000 active | AID 686978, 2013; further: potency means the concentration at half of the fitted maximal effect; on the % scale 0 is the no-effect control and ±100 the full control effect; nearly all actives have a fitted effect of over 55% in size
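DT40 Tdp1-/-;hTDP1 cells, no CPT (DMSO vehicle only), 400 cells/well; compounds pin-transferred; ≥48 hr, 37 °C; CellTiter-Glo 30 min RT dark, luminescence read.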
HepG2 tox = kills HepG2 cells in TGF-b inhibitor counter-screen | HepG2 CAGA-GFP viability, ATP luminescence, 18 h | Potency, µM (top dose mostly 46.1 µM), inactives show at the top dose activity change, negative = cytotoxicity, usual class: cytotoxic | 0.76% of 410,000 active; further: potency means the concentration at half of the fitted maximal effect
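HepG2 CAGA-GFP cells (1000/well, DMEM with 1% FBS) received compound, then TGF-beta at 500 pg/mL final, and were incubated 18 hours at 37 degrees C. Viability was read by CellTiter-Glo luminescence. Media-only wells were set as complete cell-killing and DMSO as no toxicity.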
TGFb SMAD3 inh = inhibitors of TGF-b signaling | HepG2 CAGA-GFP TGF-b/SMAD3 reporter, GFP fluorescence, 18 h; TGF-beta stimulated, 500 pg/mL final | Potency, µM (titrated, usually from 46.1 µM), for the others: top-dose activity, negative = inhibition, most hits filed as inhibitors | 1.2% of 410,000 active; further: potency means the concentration at half of the fitted maximal effect; on the % scale 0 is the no-effect control and ±100 the full control effect; nearly all actives have a fitted effect of over 65% in size
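Smad-responsive CAGA-GFP expression was quantified in HEPG2 cells exposed to compounds and 500 pg/mL final TGF-beta for 18 h at 37 degrees C; unstimulated wells defined full inhibition.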
S-ASM inh = blocks human secretory acid sphingomyelinase; P17405; placental ASM, HMU-PC fluorogenic substrate, 60 min; Potency, µM (top dose mostly 57.5 µM), for the others: top-dose activity change, negative = inhibition, hits mostly inhibitors; 0.006% of 340,000 active; AID 504937; further: potency means the concentration at half of the fitted maximal effect
Target sequence (P17405 47-631 limits assumed): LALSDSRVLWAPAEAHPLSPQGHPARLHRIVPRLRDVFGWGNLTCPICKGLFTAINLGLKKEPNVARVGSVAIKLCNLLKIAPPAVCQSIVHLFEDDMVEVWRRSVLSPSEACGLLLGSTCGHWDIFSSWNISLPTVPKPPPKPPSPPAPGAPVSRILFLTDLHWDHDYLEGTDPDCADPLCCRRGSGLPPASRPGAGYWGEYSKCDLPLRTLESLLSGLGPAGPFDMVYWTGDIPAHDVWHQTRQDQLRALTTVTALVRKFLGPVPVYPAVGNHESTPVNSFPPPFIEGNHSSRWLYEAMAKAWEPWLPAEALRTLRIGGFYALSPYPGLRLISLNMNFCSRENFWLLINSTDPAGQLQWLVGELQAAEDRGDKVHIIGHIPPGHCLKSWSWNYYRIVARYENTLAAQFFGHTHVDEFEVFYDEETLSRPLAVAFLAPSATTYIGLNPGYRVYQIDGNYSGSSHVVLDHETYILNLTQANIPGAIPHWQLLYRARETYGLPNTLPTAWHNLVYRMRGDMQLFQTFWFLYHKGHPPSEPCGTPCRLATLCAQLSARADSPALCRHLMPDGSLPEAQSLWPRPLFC
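Fluorogenic HMU-PC substrate (9 uM final) is turned over by placental ASM in 60 min at 37 C after a 10 min compound preincubation. Reaction ended by alkaline stop (pH 10), with fluorescence read at 386/447 nm.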
TDP1 cell CPT = growth inhibition of DT40 Tdp1-/-;hTDP1 cells with camptothecin (screen for TDP1 inhibitors); AID 686979; 12% of 420,000 active; chicken DT40 Tdp1-/-;hTDP1 cells + 20 nM CPT, ATP luminescence, 48 h; Potency, µM (highest dose often 46.2 µM), for the others: top-dose activity change, negative = growth inhibition, most hits filed as inhibitors; further: potency means the concentration at half of the fitted maximal effect; on the % scale 0 is the no-effect control and ±100 the full control effect; nearly all actives have a fitted effect of over 55% in size
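Chicken DT40 Tdp1-/- cells complemented with human TDP1, 400 cells/well, exposed to compounds plus 20 nM camptothecin for at least 48 h at 37 C; viability read as ATP content by CellTiter-Glo luminescence.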
* marks the source's active call; other numbers are inactive results; ! = repeats disagree; [ ] = another dose, or the depositor's remark. This is a sample that favours compounds with a hit; in the whole collection about 19% have one here. Unless noted, the call rests on the fitted dose curve; in most records, active means well fitted curve in the direction sought with a large enough effect; inconclusive means small, poorly fitted or top-dose-only effect, or another doubt; inactive means no such curve, though single readings can be large; an effect the other way counts as inactive or inconclusive.

`Cc1ccc(-n2c(=O)[nH]c3c(C(N)=O)nc(C(C)C)nc32)cc1` gave IL1B secr inh 70, DT40 TDP1 no CPT inconclusive, HepG2 tox 0%, TGFb SMAD3 inh 2%, S-ASM inh 28% and TDP1 cell CPT -26%.
`CCOc1cc(CNC(=O)c2ccccc2NC(=O)c2nsc3ccccc23)ccc1OC` gave DT40 TDP1 no CPT 18µM*, HepG2 tox -14%, TGFb SMAD3 inh -7% and TDP1 cell CPT 16µM*.
Screening CCCc1cc(=O)oc2c3c(cc(OCC(=O)N[C@@H](CSC)C(=O)O)c12)OC(C)(C)CC3 returned IL1B secr inh 3, DT40 TDP1 no CPT -4%, HepG2 tox -22%, TGFb SMAD3 inh inconclusive, S-ASM inh 55% and TDP1 cell CPT 5%.
O=C(NCC1Cc2cccc(-c3ncccn3)c2O1)c1cccc(-c2ccccc2F)c1 (stereo not given) was read as DT40 TDP1 no CPT inconclusive and TDP1 cell CPT -10%[9.04 µM].
COc1ccccc1-c1cc(C(F)(F)F)n2ncc(C(=O)N3CCc4ccccc4C3)c2n1 was read as IL1B secr inh inactive, DT40 TDP1 no CPT 23µM*, HepG2 tox -8%, TGFb SMAD3 inh inconclusive, S-ASM inh 62% and TDP1 cell CPT inconclusive.
Screening O=C(NC1CC2CCCC(C1)N2CC(=O)N1CCCc2ccccc21)C1CCCCC1 (stereo not given) returned IL1B secr inh -9, DT40 TDP1 no CPT -30%, HepG2 tox 1%, TGFb SMAD3 inh -1%, S-ASM inh 4% and TDP1 cell CPT -11%.
O=C(COC(=O)c1cc(-c2cccs2)nc2ccccc12)NCc1ccco1 was read as IL1B secr inh -6, DT40 TDP1 no CPT inconclusive, HepG2 tox -5%, TGFb SMAD3 inh -5%, S-ASM inh 261% and TDP1 cell CPT inconclusive.
Screening COc1cc(C(O)c2nc(-c3ccc4ccccc4c3)cs2)ccc1F (stereo not given) returned IL1B secr inh -17, DT40 TDP1 no CPT 21µM*, HepG2 tox -107%, TGFb SMAD3 inh inconclusive and TDP1 cell CPT 23µM*.
Screening COc1ccc(-c2oc3ccccc3c(=O)c2O)cc1 returned DT40 TDP1 no CPT 0% and TDP1 cell CPT -3%.
CCOC(=O)c1ccccc1NC(=O)c1cn(-c2ccc(OC)cc2)c(=O)c2ccccc12 was read as IL1B secr inh -9, DT40 TDP1 no CPT inconclusive, HepG2 tox 11%, TGFb SMAD3 inh 10%, S-ASM inh -3% and TDP1 cell CPT inconclusive.
`COc1ccc(CCN2C(=O)N(c3ccc(F)cc3)C(=O)C2CC(=O)Nc2ccc(OC)cc2)cc1` (stereo not given) gave DT40 TDP1 no CPT inconclusive, HepG2 tox -8%, TGFb SMAD3 inh 1% and TDP1 cell CPT 12µM*.
Screening Cc1cccc(C(=O)NCCNC(=O)c2cccc(C)c2)c1 returned IL1B secr inh 74, DT40 TDP1 no CPT 29µM*, HepG2 tox -6%, TGFb SMAD3 inh -2%, S-ASM inh 1% and TDP1 cell CPT -17%.
For CN(CC(=O)NNC(=O)Cc1ccccc1F)S(=O)(=O)c1ccc(Cl)cc1 the results were IL1B secr inh 0, DT40 TDP1 no CPT -11%, HepG2 tox -82%, TGFb SMAD3 inh 2%, S-ASM inh 3% and TDP1 cell CPT -11%.
Screening C[C@@H]1CN([C@H](C)CO)C(=O)CCCn2nncc2CO[C@H]1CN(C)S(C)(=O)=O returned IL1B secr inh 27, DT40 TDP1 no CPT inconclusive, HepG2 tox -14%, TGFb SMAD3 inh 17% and TDP1 cell CPT 6%.
CCn1c(=O)c(C(=O)NCc2ccc(OC)cc2)c(O)c2ccccc21 was read as IL1B secr inh 40, DT40 TDP1 no CPT 23µM*, HepG2 tox -22%, TGFb SMAD3 inh -5%, S-ASM inh 0% and TDP1 cell CPT 23µM*.
Cn1cc(CN2CCC(C(=O)NC(c3ccc(F)cc3)c3ccc4ccccc4n3)CC2)c2ccccc21 (stereo not given) was read as IL1B secr inh -81*, DT40 TDP1 no CPT 7.3µM*, HepG2 tox 10µM*, TGFb SMAD3 inh inconclusive and TDP1 cell CPT 12µM*.
`Cc1cccc(Nc2n[nH]c(C)c2[N+](=O)[O-])c1` gave IL1B secr inh -3, DT40 TDP1 no CPT -28%, HepG2 tox -28%, TGFb SMAD3 inh -15%, S-ASM inh -3% and TDP1 cell CPT 11%.
Cc1ccc(-c2c(C(=O)NCCc3ccc(Cl)cc3)oc(=O)c3ccccc23)cc1 was read as DT40 TDP1 no CPT inconclusive, HepG2 tox -2%, TGFb SMAD3 inh 11µM* and TDP1 cell CPT inconclusive.
`CC[N+](CC)(CC)CC(=O)Nc1c(C)cccc1C` gave IL1B secr inh 4, DT40 TDP1 no CPT 14%, HepG2 tox -1%, TGFb SMAD3 inh -2%, S-ASM inh 1% and TDP1 cell CPT 18µM*!.
Cc1csc2nc(COC(=O)c3ccc(NC(=O)C(C)C)cc3)cc(=O)n12 was read as DT40 TDP1 no CPT 26µM*, HepG2 tox -19%, TGFb SMAD3 inh -17% and TDP1 cell CPT 18µM*.
Screening CC1(C(=O)NS(=O)(=O)c2cccc(OC(F)F)c2)CCN1C(=O)c1ccccc1CCc1ccccc1 (stereo not given) returned IL1B secr inh 29, DT40 TDP1 no CPT inconclusive, HepG2 tox -18%, TGFb SMAD3 inh 1% and TDP1 cell CPT inconclusive.
Screening Cc1nc2c(-c3ccc(F)cc3)c(C)nn2c(C)c1CCC(=O)Nc1ccc(F)cc1F returned IL1B secr inh -17, DT40 TDP1 no CPT -21%, HepG2 tox 5%, TGFb SMAD3 inh -20%, S-ASM inh 23% and TDP1 cell CPT -19%.
For COc1ccc(-c2nnn(CC(=O)N(Cc3cccs3)C(C)C(=O)NCCC(C)C)n2)cc1OC (stereo not given) the results were IL1B secr inh 0, DT40 TDP1 no CPT 21µM*, HepG2 tox -10%, TGFb SMAD3 inh 13%, S-ASM inh -6% and TDP1 cell CPT 15µM*.
